The values below come from PubChem BioAssay AID651818 (Broad Institute, 2012).

Measured potencies and affinities stand elsewhere. Results filed as inconclusive are left out. Active and inactive are the calls of the source. Rule as the data show it: inconclusive = activity change below about -55%; inactive = above that.

A short description of this assay: intracellular Trypanosoma cruzi inhibitors in host cells – cell-based, plate reader, cherry-pick samples, set 3, dose response (AID 651818). Particulars: series mostly up to 10 µM.
Turning to `C[C@@H]1CN([C@@H](C)CO)C(=O)c2cccc(NS(=O)(=O)c3cn(C)cn3)c2O[C@H]1CN(C)C(=O)Nc1ccc2c(c1)OCO2`, the result was inactive. Next, `C[C@H]1CN([C@@H](C)CO)C(=O)c2cccc(NC(=O)c3ccncc3)c2O[C@@H]1CN(C)S(=O)(=O)c1ccccc1`: “inactive”; `C[C@H](CO)N1C[C@H](C)[C@H](CN(C)S(C)(=O)=O)Oc2c(NS(=O)(=O)c3ccc(F)cc3)cccc2C1=O`: “inactive”; `CC(C)NC(=O)N(C)C[C@@H]1Oc2c(NS(=O)(=O)c3ccc(F)cc3)cccc2C(=O)N([C@H](C)CO)C[C@@H]1C`: “inactive”. Next, `COc1ccc(NC(=O)N(C)C[C@H]2Oc3c(NC(=O)C4CCCCC4)cccc3C(=O)N([C@H](C)CO)C[C@@H]2C)cc1`: “inactive”; `C[C@H](CO)N1C[C@H](C)[C@@H](CN(C)S(=O)(=O)c2ccc(Cl)cc2)Oc2c(NC(=O)c3cnccn3)cccc2C1=O`: “inactive”; `C[C@@H]1CN([C@H](C)CO)C(=O)c2cccc(NS(=O)(=O)c3cn(C)cn3)c2O[C@@H]1CN(C)CC1CCCCC1`: “inactive”. With `Cc1ccc(S(=O)(=O)Nc2cccc3c2O[C@H](CN(C)CC2CCCCC2)[C@@H](C)CN([C@H](C)CO)C3=O)cc1` the entry was “inactive”; with `C[C@@H]1CN([C@@H](C)CO)C(=O)c2cccc(NC(=O)c3cnccn3)c2O[C@H]1CN(C)CC1CC1`, “inactive”; with `C[C@@H]1CN([C@@H](C)CO)C(=O)c2cccc(NC(=O)c3cnccn3)c2O[C@@H]1CN(C)S(=O)(=O)c1cccs1`, “inactive”. Take `C[C@@H]1CN([C@@H](C)CO)C(=O)c2cccc(NS(C)(=O)=O)c2O[C@H]1CN(C)C(=O)NC1CCCCC1`: the compound was called inactive. Next, `C[C@H](CO)N1C[C@H](C)[C@@H](CN(C)Cc2ccccc2)Oc2c(NS(C)(=O)=O)cccc2C1=O`: “inactive”. In the case of `Cc1noc(C)c1S(=O)(=O)Nc1cccc2c1O[C@@H](CN(C)CC1CC1)[C@@H](C)CN([C@H](C)CO)C2=O`, the result was inactive. Next, `C[C@@H]1CN([C@H](C)CO)C(=O)c2cccc(NS(=O)(=O)c3cn(C)cn3)c2O[C@@H]1CN(C)Cc1ccncc1`: “inactive”.

With `C[C@H]1CN([C@@H](C)CO)C(=O)c2cccc(NS(=O)(=O)c3cccs3)c2O[C@@H]1CN(C)C(=O)NC1CCCCC1`, the outcome was inactive. Next, `C[C@@H]1CN([C@@H](C)CO)C(=O)c2cccc(NS(=O)(=O)c3ccccc3)c2O[C@@H]1CN(C)CC1CC1`: “inactive”; `C[C@H](CO)N1C[C@H](C)[C@@H](CN(C)Cc2ccc3c(c2)OCO3)Oc2c(NS(=O)(=O)c3ccc(Cl)cc3)cccc2C1=O`: “inactive”; `C[C@H](CO)N1C[C@H](C)[C@H](CN(C)Cc2ccc3c(c2)OCO3)Oc2c(NC(=O)Nc3ccc(F)cc3)cccc2C1=O`: “inactive”. With `COc1ccc(S(=O)(=O)N(C)C[C@H]2Oc3c(NS(=O)(=O)c4ccc(F)cc4)cccc3C(=O)N([C@H](C)CO)C[C@H]2C)cc1` the entry was “inactive”; with `C[C@H](CO)N1C[C@H](C)[C@H](CN(C)S(C)(=O)=O)Oc2c(NS(=O)(=O)c3ccc(Cl)cc3)cccc2C1=O`, “inactive”. `C[C@@H]1CCCCO[C@@H](CN(C)Cc2ccc(C(F)(F)F)cc2)[C@@H](C)CN([C@H](C)CO)C(=O)c2cc(NC(=O)Nc3ccc4c(c3)OCO4)ccc2O1`: the call was inactive. With `Cc1noc(C)c1NC(=O)N(C)C[C@@H]1Oc2c(NC(=O)NC3CCCCC3)cccc2C(=O)N([C@@H](C)CO)C[C@@H]1C` the entry was “inactive”.
